The panel holds about 79,000 compounds, 15% with a hit somewhere; the sample as a whole holds those more often. A number with no mark means an inactive call. Activity calls are given as the source filed them. No stated cut-off is given here; in the data, active means growth inhibition above about 70%; inactive means the rest.
What was measured:
[1] = NCI Yeast Anticancer Drug Screen. Data for the rad50 strain (AID 155);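 further: 0% = growth of vehicle-only cultures of the same strain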; conditions: S. cerevisiae rad50 strain growth inhibition; at 50.0 µM; stronger effect = higher value
Outline: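 Inhibition values express reduced yeast growth in compound-treated cultures relative to vehicle-treated controls.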

[2] = NCI Yeast Anticancer Drug Screen. Data for the mec2-1 strain (AID 157); conditions: S. cerevisiae mec2-1 strain, at 50.0 µM, stronger effect = higher value
Outline: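 Vehicle-treated cultures served as reference for growth inhibition of compound-exposed mec2-1 yeast.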

[3] = NCI Yeast Anticancer Drug Screen. Data for the sgs1 mgt1 strain (AID 161);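 further: 0% = growth of cultures given vehicle only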; conditions: S. cerevisiae sgs1 mgt1 strain, at 50.0 µM, stronger effect = higher value
Outline: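 Test agents were incubated with a DNA-repair-mutant yeast strain. Growth was then read and compared against vehicle-treated controls.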

[4] = NCI Yeast Anticancer Drug Screen. Data for the cln2 rad14 strain (AID 165);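 further: 0% = growth equal to vehicle treated cultures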; conditions: S. cerevisiae cln2 rad14 strain, at 50.0 µM, stronger effect = higher value
Outline: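 Each compound was tested on cln2 rad14 yeast. Inhibition of growth was calculated against vehicle-exposed controls.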

[5] = NCI Yeast Anticancer Drug Screen. Data for the bub3 strain (AID 167); conditions: S. cerevisiae bub3 mutant strain, at 50.0 µM, stronger effect = higher value
Outline: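 Steps: expose the mutant yeast strain to compound; grow alongside vehicle-treated cultures; measure growth; express inhibition against the vehicle cultures.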

[6] = NCI Yeast Anticancer Drug Screen. Data for the mlh1 rad18 strain (AID 175); conditions: S. cerevisiae mlh1 rad18 strain growth inhibition; at 50.0 µM; stronger effect = higher value
Outline: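 Vehicle-treated cultures served as the reference for growth inhibition in a yeast strain carrying DNA damage repair alterations exposed to each compound.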

N#Cc1ccc(OC(=O)Nc2ccc(Cl)c(Cl)c2)cc1
growth inhibition [1]: -7.65% | growth inhibition [2]: -4.4% | growth inhibition [3]: 20.9% | growth inhibition [4]: 8.35% | growth inhibition [5]: 9.95% | growth inhibition [6]: 5.8%

NCCCN
growth inhibition [1]: 8.9% | growth inhibition [2]: -7.05% | growth inhibition [3]: -11.1% | growth inhibition [4]: -5.9% | growth inhibition [5]: 3.6% | growth inhibition [6]: 6.55%

CCOC(=O)Nc1cc2c(c(N)n1)N=C(c1ccccc1)CO2
growth inhibition [1]: 37.5% | growth inhibition [2]: 27.7% | growth inhibition [3]: 34% | growth inhibition [4]: 16.5% | growth inhibition [5]: 14.8% | growth inhibition [6]: -21.9%

CC(=O)OC(C(=O)O)c1ccccc1 (stereo unspecified)
growth inhibition [1]: 15.9% | growth inhibition [2]: -12.1% | growth inhibition [3]: 0.25% | growth inhibition [4]: 13.8% | growth inhibition [5]: -8% | growth inhibition [6]: 23.5%

C/C(=C\c1cc(Cl)ccc1OCC(=O)O)[N+](=O)[O-]
growth inhibition [1]: 38.1% | growth inhibition [2]: 56.1% | growth inhibition [3]: 44.5% | growth inhibition [4]: 26.9% | growth inhibition [5]: 40.8% | growth inhibition [6]: 56.2%

COc1cc(C(N)=O)cc(OC)c1OC
growth inhibition [1]: 2.9% | growth inhibition [2]: -9.5% | growth inhibition [3]: -0.35% | growth inhibition [4]: 4.9% | growth inhibition [5]: 4.95% | growth inhibition [6]: -2.65%

CC1(C)N=C(N)N=C(N)N1c1ccc(Cl)cc1
growth inhibition [1]: 19.7% | growth inhibition [2]: 3.35% | growth inhibition [3]: 0.4% | growth inhibition [4]: -20.2% | growth inhibition [5]: 3.85% | growth inhibition [6]: 35.7%

FC(F)(F)c1ccc2c(c1)N(CCCN1CCN(C3CC3)CC1)c1ccccc1S2
growth inhibition [1]: 99.3% (active) | growth inhibition [2]: 99.3% (active) | growth inhibition [3]: 99.7% (active) | growth inhibition [4]: 99% (active) | growth inhibition [5]: 99% (active) | growth inhibition [6]: 99.5% (active)

Cc1c(O)cccc1O
growth inhibition [1]: -5.55% | growth inhibition [2]: -17.4% | growth inhibition [3]: 7.8% | growth inhibition [4]: 7.1% | growth inhibition [5]: -8.2% | growth inhibition [6]: -8.3%

Oc1ccc2c(c1)OCC1(O)Cc3cc(O)c(O)cc3C21 (stereo unspecified)
growth inhibition [1]: 3.9% | growth inhibition [2]: -2.4% | growth inhibition [3]: 10.3% | growth inhibition [4]: 3.6% | growth inhibition [5]: 9.75% | growth inhibition [6]: -3.8%

CNC(=O)c1ccccc1CC1(O)c2ccccc2Oc2ccccc21
growth inhibition [1]: 0.4% | growth inhibition [2]: -13.5% | growth inhibition [3]: 9.05% | growth inhibition [4]: 0.7% | growth inhibition [5]: -9.25% | growth inhibition [6]: -8.55%

CCC/C=C(/C(C)=O)C(=O)OCC
growth inhibition [1]: 18.9% | growth inhibition [2]: -4.6% | growth inhibition [3]: -7% | growth inhibition [4]: 0.2% | growth inhibition [5]: -19.8% | growth inhibition [6]: -6.75%

O=C(CCl)N1CCN(C/C=C/c2ccccc2)CC1
growth inhibition [1]: 8.15% | growth inhibition [2]: -0.05% | growth inhibition [3]: 19.1% | growth inhibition [4]: -3.95% | growth inhibition [5]: 39.9% | growth inhibition [6]: 28.5%

CN(C)c1ccc(S(=O)(=O)O)cc1
growth inhibition [1]: 1.3% | growth inhibition [2]: -3.65% | growth inhibition [3]: 6.65% | growth inhibition [4]: 10% | growth inhibition [5]: 2.55% | growth inhibition [6]: 21.9%

CCCCC(=O)c1ccc(OC)cc1
growth inhibition [1]: 1.9% | growth inhibition [2]: -8.4% | growth inhibition [3]: 2.75% | growth inhibition [4]: 6.75% | growth inhibition [5]: -8.3% | growth inhibition [6]: -6.4%

COc1cccc(O)c1O
growth inhibition [1]: 3.45% | growth inhibition [2]: 9.4% | growth inhibition [3]: 1.2% | growth inhibition [4]: 16.9% | growth inhibition [5]: 9.95% | growth inhibition [6]: 19.4%

c1ccc(CN2COc3c(ccc4c3OCN(Cc3ccccc3)C4)C2)cc1
growth inhibition [1]: 7.4% | growth inhibition [2]: 20.8% | growth inhibition [3]: 23.1% | growth inhibition [4]: -22.7% | growth inhibition [5]: 9.7% | growth inhibition [6]: 8.3%

CCS(=O)(=O)c1cc(=O)[nH]c(=O)[nH]1
growth inhibition [1]: 22.1% | growth inhibition [2]: 24.9% | growth inhibition [3]: -30.9% | growth inhibition [4]: 32.5% | growth inhibition [5]: -1.45% | growth inhibition [6]: -1.6%

CCCC(=O)c1cc(C)ccc1OC
growth inhibition [1]: -2.15% | growth inhibition [2]: 0.15% | growth inhibition [3]: -9.85% | growth inhibition [4]: -22.6% | growth inhibition [5]: 6.6% | growth inhibition [6]: -3.2%

NNc1ccccc1C(=O)O
growth inhibition [1]: 4.4% | growth inhibition [2]: -3.05% | growth inhibition [3]: -2.55% | growth inhibition [4]: -4.15% | growth inhibition [5]: -2% | growth inhibition [6]: 14.8%

CC(C)NC(=O)OCc1c(COC(=O)NC(C)C)c(-c2ccc(Cl)c(Cl)c2)n2c1SCC2
growth inhibition [1]: 33.9% | growth inhibition [2]: -7.95% | growth inhibition [3]: 15.9% | growth inhibition [4]: -1.35% | growth inhibition [5]: 2.9% | growth inhibition [6]: 52.9%

O=c1cc(-c2ccccc2)oc2c1ccc1ccccc12
growth inhibition [1]: 11% | growth inhibition [2]: 34.1% | growth inhibition [3]: 21.9% | growth inhibition [4]: -90.3% | growth inhibition [5]: 52.5% | growth inhibition [6]: 38.5%

Cc1ccc(Cl)cc1N1C(=O)CC(Sc2ccccc2N)C1=O (stereo unspecified)
growth inhibition [1]: 21.9% | growth inhibition [2]: -2.8% | growth inhibition [3]: 28.4% | growth inhibition [4]: 8.65% | growth inhibition [5]: 30.8% | growth inhibition [6]: 20.2%

CCOC(=O)c1cc(/C=C/c2cccc(Cl)c2)on1
growth inhibition [1]: 57.2% | growth inhibition [2]: 27.6% | growth inhibition [3]: 25.9% | growth inhibition [4]: 26.1% | growth inhibition [5]: 8.1% | growth inhibition [6]: 47.4%

Cc1ccc(C(O)C2CC2)cc1 (stereo unspecified)
growth inhibition [1]: -24.2% | growth inhibition [2]: -38.6% | growth inhibition [3]: -23.1% | growth inhibition [4]: 11.4% | growth inhibition [5]: -21.6% | growth inhibition [6]: -0.65%

C/C(=C\c1ccc([N+](=O)[O-])cc1)C(=O)O
growth inhibition [1]: 23.6% | growth inhibition [2]: 23.1% | growth inhibition [3]: 19.2% | growth inhibition [4]: 12.2% | growth inhibition [5]: 31.4% | growth inhibition [6]: 47.5%

COC(=O)/C=C\C(=O)OC
growth inhibition [1]: 16.1% | growth inhibition [2]: 6.85% | growth inhibition [3]: -15.1% | growth inhibition [4]: -5.65% | growth inhibition [5]: -10.3% | growth inhibition [6]: 14.7%

N=c1c(C(=O)OCc2ccccc2)ncc(CCl)n1O
growth inhibition [1]: 37.3% | growth inhibition [2]: 80.5% (active) | growth inhibition [3]: 72.2% (active) | growth inhibition [4]: 22.9% | growth inhibition [5]: 73.2% (active) | growth inhibition [6]: 77.8% (active)

O=S(=O)(O)c1ccc(Cl)c(Cl)c1
growth inhibition [1]: -0.35% | growth inhibition [2]: -15% | growth inhibition [3]: -3.4% | growth inhibition [4]: 15.4% | growth inhibition [5]: -19.5% | growth inhibition [6]: -2.25%

Nc1ccc(N=Nc2ccc(S(=O)(=O)O)cc2)c2ccccc12
growth inhibition [1]: -0.3% | growth inhibition [2]: 3.15% | growth inhibition [3]: -22.4% | growth inhibition [4]: -25.9% | growth inhibition [5]: 1.75% | growth inhibition [6]: 9.05%

Cc1ncc(C#N)c(N)n1
growth inhibition [1]: -24.9% | growth inhibition [2]: -18% | growth inhibition [3]: 12.9% | growth inhibition [4]: -7.1% | growth inhibition [5]: -3.05% | growth inhibition [6]: -5.4%

Source: PubChem BioAssay (NCI)
